Data reported in PubChem BioAssay (NCI).
The panel holds about 83,000 compounds, 20% with a hit somewhere; the sample as a whole holds those more often.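 96-well plates, one dose, 48 hours. Percent growth reported; active if below 10.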 Unmarked numbers belong to inactive results. Active and inactive are the calls of the source.

Key:
Experiment in all cases: NCI-60 one-dose screen, 48 h (100 = growth as untreated, 0 = no growth, -100 = all killed)
Conditions in all cases: 10 µM unless noted
[1] = tested on: NCI-H23 lung
[2] = tested on: NCI-H226 lung
[3] = tested on: HOP-62 NSCLC
[4] = tested on: NCI-H460 lung
[5] = tested on: HOP-92 NSCLC
[6] = tested on: NCI-H522 lung
[7] = tested on: A549/ATCC NSCLC
[8] = tested on: 786-0 renal
[9] = tested on: COLO 205 colon
[10] = tested on: NCI-H322M lung

SMILES	growth [1]	growth [2]	growth [3]	growth [4]	growth [5]	growth [6]	growth [7]	growth [8]	growth [9]	growth [10]
COc1ccccc1NC(=O)Cn1cc(CN2CCN(c3ccnc4cc(Cl)ccc34)CC2)nn1	89.2%	84.7%	86.2%	96.3%	61.8%	86.8%	91%	99%	101%	
Cc1ccccc1NC(=O)c1sc2nc(C)c(C(=O)/C=C/c3ccccc3)cc2c1N	43.3%	26.2%	9.21% (active)	0.299% (active)	37%	17.9%	14.3%	-16.9% (active)	64.1%	
CC[C@]12C=CCN3CC[C@@]4(c5cc(NC(=O)CCC(=O)OCc6cn(Cc7ccc(F)cc7)nn6)c(OC)cc5N(C)[C@H]4[C@@](O)(C(=O)OC)[C@@H]1OC(C)=O)[C@@H]32	97.2%	95.2%	100%	106%	92.5%	98.5%	96.5%	96.4%	107%	
CCN1CCN(c2cc(C(=O)Nc3nc(-c4cc(OC)c(OC)c(OC)c4)cs3)cc(C(F)(F)F)c2)CC1	79.4%	86.8%		57.3%	42.2%	67.6%	81.1%	49.1%	58.2%	
CCOc1nc(-c2ccccc2)cc2c(O)c(C(=O)NN)[nH]c(=O)c12	117%	105%	123%	86.1%		88.5%	103%	97.3%	121%	
CC(C)N1CN2C(=S)NC3C2N(C1)C(=S)N3C (configuration not stated)	102%	100%	103%	105%	101%	90.2%	90.8%	99.3%	120%	
Cn1c(=O)c2c(nc(NC3=NS(=O)(=O)c4ccccc43)n2CC(=O)N2CCc3ccccc32)n(C)c1=O	87.2%	98.8%	94.4%	100%	109%	97.5%	99.3%	97.3%	101%	
CC1(c2ccccc2O)NN=C(/N=C/c2cccc([N+](=O)[O-])c2)N1C(Cc1c[nH]c2ccccc12)C(=O)O (configuration not stated)	80.3%	82.1%		102%		70.2%	103%	99.5%	84%	97.6%
COc1ccc(/C=C2\C(=O)N=C3N2NC(c2cc(Br)ccc2O)C=C(C)N3c2ccccc2)cc1 (configuration not stated)	94.7%	85.1%	108%	104%	93.6%	95.1%	96%	101%	115%	
O=C(CI)NC1Oc2ccccc2-c2oc(=O)c(-c3ccccc3)cc21 (configuration not stated)	-55.7% (active)	-43.3% (active)	-3.99% (active)	0.996% (active)	-72.4% (active)	-75.6% (active)	94.7%	-79.3% (active)	-53.5% (active)	
Cc1c(-n2nnc(-c3nc4ccccc4s3)c2N)c(=O)n(-c2ccccc2)n1C	93.3%	91.4%	103%	103%	104%	90.6%	105%	107%	104%	
CCOC(=O)c1c(C)nc2c(c1N)CC(=O)N2Cc1cc(F)cc(Cl)c1	81.8%	89.1%	89.7%	98.1%	78.1%	66.8%	82.8%	88.2%	121%	
COC(=O)c1c2c(c(C)[n+]([O-])c1C)C(=O)C=C(NCc1ccc(OC)cc1)C2=O	-38.8% (active)	-8.68% (active)		-3.91% (active)		-19.5% (active)	-18.4% (active)	3.11% (active)	-54% (active)	-6.26% (active)
CC(=O)OC[C@]12CCC(C)(C)C[C@H]1[C@@]1(O)[C@H](O)C[C@@H]3[C@@]4(C)CCCNC(C)(C)[C@@H]4CC[C@@]3(C)[C@]1(C)CC2	106%		107%	110%	112%	93.6%	106%	101%	117%	98.1%
COC1C[C@H](O[C@@H]2C[C@H](O[C@@H]3C[C@H](O[C@@H]4C(=O)c5c(cc6cc(O[C@H]7C[C@@H](O[C@H]8C[C@@H](O)[C@H](O)C(C)O8)[C@H](O)C(C)O7)c(C)c(O)c6c5O)C[C@H]4C(OC)C(=O)[C@@H](O)[C@@H](C)O)OC(C)[C@H]3O)OC(C)[C@@H]2O)OC(C)[C@@H]1O (some centres not stated)	-1.75% (active)		-7.62% (active)	6.26% (active)		-33.1% (active)	1.74% (active)	-5.74% (active)	-78.3% (active)	6.22% (active)
COc1ccc(/C=C2\COc3ccc(O)cc3C2=O)c(OC)c1OC	89.5%		80.9%	84.8%	102%	55.6%	92.4%	87.7%	102%	95.8%
OCCOCCN(Cc1ccccn1)Cc1cc(I)cc(I)c1O	90.2%		84.9%	59.5%	90.2%	74.4%	88.5%	85.2%		82.9%
Nc1c(C(=O)Nc2ccncc2)sc2nc3c(cc12)CCCCCC3	88.6%		96.6%	89.9%	67.1%	81.6%	76.7%	74.6%	104%	80.6%
COc1cc(-c2nc(SCC(C)C)nc(Nc3cccc4ccccc34)c2C#N)cc(OC)c1OC	102%		87.2%	82.3%	92.9%	89.2%	88.4%	103%	95.3%	101%
CCS/C(Nc1ccccc1)=C(\C#N)C(=O)N/N=C/c1ccc(Cl)cc1Cl	41.3%			8.05% (active)	29.2%	1.02% (active)	38.3%	31.8%	28.4%	70.9%
CCOC(=O)c1cn2ncnc(Oc3ccc(NC(=O)NC4CCCCC4)c(Cl)c3)c2c1C	68.8%		79.9%	96.4%	86.8%	67.1%	58.7%	81.6%	96.9%	85.2%
COC(C(=O)[C@@H](O)[C@@H](C)O)[C@@H]1Cc2cc3cc(O[C@H]4C[C@@H](O[C@H]5C[C@@H](O)[C@H](O)C(C)O5)[C@H](O)C(C)O4)c(C)c(O)c3c(O)c2C(=O)[C@H]1O[C@H]1C[C@@H](O[C@H]2C[C@@H](O[C@H]3C[C@@H](O)[C@H](OC)C(C)O3)[C@@H](O)C(C)O2)[C@H](O)C(C)O1 (some centres not stated)	-30.6% (active)		-6.87% (active)	9.27% (active)	-2.22% (active)	-26.8% (active)	3.24% (active)	4.65% (active)	-44.4% (active)	5.34% (active)
C=C(C)[C@@H]1CC[C@]2(C(=O)N3CCN(C)CC3)CC[C@]3(C)[C@H](CC[C@@H]4[C@@]5(C)CC(=C/c6ccncc6)/C(=N/O)C(C)(C)[C@@H]5CC[C@]43C)[C@@H]12	78.1%		96.8%	69.5%		69%	73.9%	74.6%	80.8%	75.1%
O=C(/C=C(/C=C/c1cccc2[nH]ccc12)OB(F)F)/C=C/c1cccc2[nH]ccc12	-34.8% (active)		-35.7% (active)	0.502% (active)	-27.2% (active)	-71.4% (active)	-30.9% (active)	-60.1% (active)	-70.6% (active)	0.979% (active)
CCCCCCCCCCCCCCCCCCOc1ccccc1CC(=O)NCC[N+]1(C)CCCC1	55.3%			34.8%	22.6%	32.8%	50.6%	70.2%	-6.88% (active)	67.3%
N#Cc1cnc(NCCc2ccncc2)nc1-n1cnc2ccccc21	76%			39.5%	95.7%	55.8%	53.5%	40.3%	72.1%	
CCCNC(=O)Oc1ccc(/C(=C(/C)Cc2ccc(OC)cc2)c2ccc(OCCCN(C)C)cc2)cc1	82.4%		101%	73.3%	51.7%	78.5%	77.6%	92%	71.6%	88.3%
